Laboratory results reported in the supplement of paper PMC6607015.
Counter-ions that a name gives are not always drawn.

Legend:
Settings in all cases: compound concentration in added solution (µM; 5 µl added to 20 µl cells): 10; 18 h
[1] = tested on: A431; assay: LBPA endosome anti-LBPA integrated intensity (sum per cell), Z-score; higher = more LBPA staining
Method in brief: (§1)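 After 18 h on 5 µl of 10 µM compound solution in duplicate 384-well imaging plates, HeLa MZ or A431 cells, seeded at 3,500 per well in 20 µl, were fixed with 4% PFA. They were then labelled with 6C4 anti-LBPA antibody, filipin, propidium iodide and CellTracker green, and four 20× fields were recorded per well. Integrated LBPA or filipin intensity per cell, whole-cell or within LBPA endosomes, came from MetaXpress segmentation and was normalised to Z-scores in AcuityXpress.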

[2] = tested on: HeLa MZ; assay: as above
Method in brief: as §1

[3] = tested on: A431; assay: whole-cell filipin (free cholesterol) integrated intensity, Z-score; higher = more cholesterol staining
Method in brief: as §1

[4] = tested on: HeLa MZ; assay: as above
Method in brief: as §1

[5] = tested on: A431; assay: filipin (cholesterol) integrated intensity within LBPA endosomes, Z-score; higher = more cholesterol in LBPA endosomes
Method in brief: as §1

[6] = tested on: HeLa MZ; assay: as above
Method in brief: as §1

Compound: CC(C)NCC(O)c1ccc2ccccc2c1 (centres undefined) [Pronethalol hydrochloride]
- LBPA endosome anti-LBPA integrated intensity (z-score) [1]: 0.244
- LBPA endosome anti-LBPA integrated intensity (z-score) [2]: -0.115
- whole-cell filipin (z-score) [3]: 0.379
- whole-cell filipin (z-score) [4]: 0.0476
- filipin (z-score) [5]: -0.072
- filipin (z-score) [6]: -0.11

Compound: CCN(CCO)CCCC(C)Nc1ccnc2cc(Cl)ccc12 (centres undefined) [Hydroxychloroquine sulfate]
- LBPA endosome anti-LBPA integrated intensity (z-score) [1]: 0.14
- LBPA endosome anti-LBPA integrated intensity (z-score) [2]: 1.98
- whole-cell filipin (z-score) [3]: -0.556
- whole-cell filipin (z-score) [4]: 0.249
- filipin (z-score) [5]: -0.241
- filipin (z-score) [6]: 0.821

Compound: Nc1ccc(C(=O)O)c(O)c1 [4-aminosalicylic acid]
- LBPA endosome anti-LBPA integrated intensity (z-score) [1]: -0.488
- LBPA endosome anti-LBPA integrated intensity (z-score) [2]: -0.439
- whole-cell filipin (z-score) [3]: -0.159
- whole-cell filipin (z-score) [4]: -0.434
- filipin (z-score) [5]: -0.444
- filipin (z-score) [6]: -0.569

Compound: O=C(Nc1ccccc1)OCC(CN1CCCCC1)OC(=O)Nc1ccccc1 (centres undefined) [Diperodon hydrochloride]
- LBPA endosome anti-LBPA integrated intensity (z-score) [1]: 1.44
- LBPA endosome anti-LBPA integrated intensity (z-score) [2]: 2.96
- whole-cell filipin (z-score) [3]: 0.922
- whole-cell filipin (z-score) [4]: -0.386
- filipin (z-score) [5]: 1.23
- filipin (z-score) [6]: 1.1

Compound: Cc1c(C)c2c(c(C)c1O)CCC(C)(COc1ccc(CC3SC(=O)NC3=O)cc1)O2 (centres undefined) [Troglitazone]
- LBPA endosome anti-LBPA integrated intensity (z-score) [1]: -0.514
- LBPA endosome anti-LBPA integrated intensity (z-score) [2]: -0.51
- whole-cell filipin (z-score) [3]: -0.29
- whole-cell filipin (z-score) [4]: -0.287
- filipin (z-score) [5]: -0.459
- filipin (z-score) [6]: -0.355

Compound: CCCCOC(=O)c1ccc(O)cc1 [Butylparaben]
- LBPA endosome anti-LBPA integrated intensity (z-score) [1]: -0.425
- LBPA endosome anti-LBPA integrated intensity (z-score) [2]: -0.532
- whole-cell filipin (z-score) [3]: -0.203
- whole-cell filipin (z-score) [4]: -0.161
- filipin (z-score) [5]: -0.376
- filipin (z-score) [6]: -0.449

Compound: NCCc1ccc(O)c(O)c1 [Dopamine hydrochloride]
- LBPA endosome anti-LBPA integrated intensity (z-score) [1]: -0.272
- LBPA endosome anti-LBPA integrated intensity (z-score) [2]: 0.0633
- whole-cell filipin (z-score) [3]: 0.184
- whole-cell filipin (z-score) [4]: -0.446
- filipin (z-score) [5]: -0.377
- filipin (z-score) [6]: -0.485

Compound: CC(C)COCC(CN(Cc1ccccc1)c1ccccc1)N1CCCC1 (centres undefined) [Bepridil hydrochloride]
- LBPA endosome anti-LBPA integrated intensity (z-score) [1]: 1.46
- LBPA endosome anti-LBPA integrated intensity (z-score) [2]: 1.74
- whole-cell filipin (z-score) [3]: -0.0149
- whole-cell filipin (z-score) [4]: -0.717
- filipin (z-score) [5]: 2.11
- filipin (z-score) [6]: 0.331

Compound: CC(C(=O)O)c1ccc2c(c1)[nH]c1ccc(Cl)cc12 (centres undefined) [Carprofen]
- LBPA endosome anti-LBPA integrated intensity (z-score) [1]: -0.569
- LBPA endosome anti-LBPA integrated intensity (z-score) [2]: -1.21
- whole-cell filipin (z-score) [3]: -0.098
- whole-cell filipin (z-score) [4]: -0.307
- filipin (z-score) [5]: -0.398
- filipin (z-score) [6]: -0.538

Compound: O=C(O)c1cc(-c2ccc(F)cc2F)ccc1O [Diflunisal]
- LBPA endosome anti-LBPA integrated intensity (z-score) [1]: -0.321
- LBPA endosome anti-LBPA integrated intensity (z-score) [2]: -0.139
- whole-cell filipin (z-score) [3]: -0.11
- whole-cell filipin (z-score) [4]: -0.25
- filipin (z-score) [5]: -0.434
- filipin (z-score) [6]: -0.569

Compound: CC(C)Cn1cnc2c(N)nc3ccccc3c21 [Imiquimod]
- LBPA endosome anti-LBPA integrated intensity (z-score) [1]: 0.0371
- LBPA endosome anti-LBPA integrated intensity (z-score) [2]: 0.531
- whole-cell filipin (z-score) [3]: 0.233
- whole-cell filipin (z-score) [4]: 0.058
- filipin (z-score) [5]: -0.267
- filipin (z-score) [6]: -0.158

Compound: CC(C)NCC(O)COc1ccc(COCCOC(C)C)cc1 (centres undefined) [Bisoprolol fumarate]
- LBPA endosome anti-LBPA integrated intensity (z-score) [1]: 0.695
- LBPA endosome anti-LBPA integrated intensity (z-score) [2]: 0.146
- whole-cell filipin (z-score) [3]: -0.603
- whole-cell filipin (z-score) [4]: 0.308
- filipin (z-score) [5]: -0.0123
- filipin (z-score) [6]: -0.0431

Compound: Clc1ccccc1CN1CCc2sccc2C1 [Ticlopidine hydrochloride]
- LBPA endosome anti-LBPA integrated intensity (z-score) [1]: -0.571
- LBPA endosome anti-LBPA integrated intensity (z-score) [2]: -1.16
- whole-cell filipin (z-score) [3]: -0.834
- whole-cell filipin (z-score) [4]: -0.662
- filipin (z-score) [5]: -0.515
- filipin (z-score) [6]: -0.675

Compound: COc1ccc2c(c1)C(=O)N(CCc1ccc(S(=O)(=O)NC(=O)NC3CCCCC3)cc1)C(=O)C2(C)C [Gliquidone]
- LBPA endosome anti-LBPA integrated intensity (z-score) [1]: -0.483
- LBPA endosome anti-LBPA integrated intensity (z-score) [2]: 0.216
- whole-cell filipin (z-score) [3]: -0.152
- whole-cell filipin (z-score) [4]: -0.511
- filipin (z-score) [5]: -0.531
- filipin (z-score) [6]: -0.598

Compound: CCSc1ccc2c(c1)N(CCCN1CCN(C)CC1)c1ccccc1S2 [Thiethylperazine dimalate]
- LBPA endosome anti-LBPA integrated intensity (z-score) [1]: 3.37
- LBPA endosome anti-LBPA integrated intensity (z-score) [2]: 1.8
- whole-cell filipin (z-score) [3]: -0.311
- whole-cell filipin (z-score) [4]: -0.392
- filipin (z-score) [5]: 1.25
- filipin (z-score) [6]: 1.79

Compound: CCCc1ncc(C[n+]2ccccc2C)c(N)n1 [Amprolium hydrochloride]
- LBPA endosome anti-LBPA integrated intensity (z-score) [1]: -0.558
- LBPA endosome anti-LBPA integrated intensity (z-score) [2]: -1.09
- whole-cell filipin (z-score) [3]: -0.581
- whole-cell filipin (z-score) [4]: -0.0131
- filipin (z-score) [5]: -0.483
- filipin (z-score) [6]: -0.419

Compound: C[C@H]1NC(=O)NC1=O [Methylhydantoin-5-(D)]
- LBPA endosome anti-LBPA integrated intensity (z-score) [1]: -0.487
- LBPA endosome anti-LBPA integrated intensity (z-score) [2]: -0.363
- whole-cell filipin (z-score) [3]: -0.289
- whole-cell filipin (z-score) [4]: -0.267
- filipin (z-score) [5]: -0.458
- filipin (z-score) [6]: -0.381

Compound: NC(=O)N1c2ccccc2CC(=O)c2ccccc21 [Oxcarbazepine]
- LBPA endosome anti-LBPA integrated intensity (z-score) [1]: -0.669
- LBPA endosome anti-LBPA integrated intensity (z-score) [2]: -1.06
- whole-cell filipin (z-score) [3]: -0.767
- whole-cell filipin (z-score) [4]: -1.13
- filipin (z-score) [5]: -0.582
- filipin (z-score) [6]: -0.729

Compound: CCS(=O)(=O)CCn1c([N+](=O)[O-])cnc1C [Tinidazole]
- LBPA endosome anti-LBPA integrated intensity (z-score) [1]: -0.319
- LBPA endosome anti-LBPA integrated intensity (z-score) [2]: -0.148
- whole-cell filipin (z-score) [3]: -0.195
- whole-cell filipin (z-score) [4]: -0.143
- filipin (z-score) [5]: -0.394
- filipin (z-score) [6]: -0.524

Compound: CC(=O)Nc1c(I)c(C(=O)N[C@H]2C(O)O[C@H](CO)[C@@H](O)[C@@H]2O)c(I)c(N(C)C(C)=O)c1I (some centres undefined) [Metrizamide]
- LBPA endosome anti-LBPA integrated intensity (z-score) [1]: -0.495
- LBPA endosome anti-LBPA integrated intensity (z-score) [2]: -0.295
- whole-cell filipin (z-score) [3]: -0.527
- whole-cell filipin (z-score) [4]: -0.9
- filipin (z-score) [5]: -0.561
- filipin (z-score) [6]: -0.597

Compound: Cc1nc2n(c(=O)c1CCN1CCC(c3noc4cc(F)ccc34)CC1)CCCC2 [Risperidone]
- LBPA endosome anti-LBPA integrated intensity (z-score) [1]: 0.208
- LBPA endosome anti-LBPA integrated intensity (z-score) [2]: 1.64
- whole-cell filipin (z-score) [3]: 0.491
- whole-cell filipin (z-score) [4]: 0.264
- filipin (z-score) [5]: -0.0506
- filipin (z-score) [6]: 0.539

Compound: CC(C)(C)NC[C@@H](O)COc1cccc2c1CCCC2=O [(+) -Levobunolol hydrochloride]
- LBPA endosome anti-LBPA integrated intensity (z-score) [1]: -0.326
- LBPA endosome anti-LBPA integrated intensity (z-score) [2]: 1.33
- whole-cell filipin (z-score) [3]: -0.176
- whole-cell filipin (z-score) [4]: -0.0312
- filipin (z-score) [5]: -0.353
- filipin (z-score) [6]: 0.0482

Compound: Cc1ccc(C)c(OCCCC(C)(C)C(=O)O)c1 [Gemfibrozil]
- LBPA endosome anti-LBPA integrated intensity (z-score) [1]: -0.639
- LBPA endosome anti-LBPA integrated intensity (z-score) [2]: -0.782
- whole-cell filipin (z-score) [3]: -0.695
- whole-cell filipin (z-score) [4]: -0.706
- filipin (z-score) [5]: -0.635
- filipin (z-score) [6]: -0.699

Compound: CC#C[C@]1(O)CC[C@H]2[C@@H]3CCC4=CC(=O)CCC4=C3[C@@H](c3ccc(N(C)C)cc3)C[C@@]21C [Mifepristone]
- LBPA endosome anti-LBPA integrated intensity (z-score) [1]: -0.423
- LBPA endosome anti-LBPA integrated intensity (z-score) [2]: 0.259
- whole-cell filipin (z-score) [3]: -0.703
- whole-cell filipin (z-score) [4]: -0.6
- filipin (z-score) [5]: -0.386
- filipin (z-score) [6]: -0.393
